# From PubChem BioAssay (EPA / NIEHS)
# Records with an inconclusive call do not appear. Calls of active or inactive are those of the source. How the source made its calls, unless noted: active means hit-call score of the fitted dose curve at least 0.9, where 1 is the maximum; inconclusive means response in the unintended direction; inactive means score below 0.9.
# How the values were obtained:
# [1] = target: human CYP2B6, CYP2B6 (gene 1555) (UniProt P20813); test: NVS_ADME_hCYP2B6: NovaScreen (NVS) CYP450-related Enzyme Activity (ADME) Assay for human CYP2B6 (AID 2283101)
# Chain of human CYP2B6, CYP2B6 (gene 1555) (P20813 whole entry, looked up): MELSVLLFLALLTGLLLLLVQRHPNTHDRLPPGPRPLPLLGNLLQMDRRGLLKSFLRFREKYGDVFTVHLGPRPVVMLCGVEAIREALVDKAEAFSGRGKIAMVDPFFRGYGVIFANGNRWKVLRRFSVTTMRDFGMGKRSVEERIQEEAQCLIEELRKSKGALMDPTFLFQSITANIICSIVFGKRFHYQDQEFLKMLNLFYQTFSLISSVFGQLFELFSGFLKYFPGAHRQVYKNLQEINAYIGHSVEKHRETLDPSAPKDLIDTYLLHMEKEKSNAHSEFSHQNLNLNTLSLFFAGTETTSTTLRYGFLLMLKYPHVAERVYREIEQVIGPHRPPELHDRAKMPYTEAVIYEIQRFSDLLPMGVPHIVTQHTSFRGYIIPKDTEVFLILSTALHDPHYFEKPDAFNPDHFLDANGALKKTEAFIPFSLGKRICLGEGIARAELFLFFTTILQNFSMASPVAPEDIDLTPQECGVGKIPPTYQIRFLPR
# Summary of the method: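 Compounds were first screened in duplicate at 10 uM against recombinant enzyme, with the fluorescent product measured after 1 hour. Active compounds were retested over a concentration series. Loss of fluorescence versus acetonitrile control was scored as reduced enzyme activity.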
# [2] = target: human CYP1A2, CYP1A2 (gene 1544) (UniProt P05177); test: NVS_ADME_hCYP1A2: NovaScreen (NVS) CYP450-related Enzyme Activity (ADME) Assay for human CYP1A2 (AID 2283102);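 on AC50: potency for inhibition since loss of fluorescence marks reduced CYP1A2 activity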
# Chain of human CYP1A2, CYP1A2 (gene 1544) (P05177 whole entry, looked up): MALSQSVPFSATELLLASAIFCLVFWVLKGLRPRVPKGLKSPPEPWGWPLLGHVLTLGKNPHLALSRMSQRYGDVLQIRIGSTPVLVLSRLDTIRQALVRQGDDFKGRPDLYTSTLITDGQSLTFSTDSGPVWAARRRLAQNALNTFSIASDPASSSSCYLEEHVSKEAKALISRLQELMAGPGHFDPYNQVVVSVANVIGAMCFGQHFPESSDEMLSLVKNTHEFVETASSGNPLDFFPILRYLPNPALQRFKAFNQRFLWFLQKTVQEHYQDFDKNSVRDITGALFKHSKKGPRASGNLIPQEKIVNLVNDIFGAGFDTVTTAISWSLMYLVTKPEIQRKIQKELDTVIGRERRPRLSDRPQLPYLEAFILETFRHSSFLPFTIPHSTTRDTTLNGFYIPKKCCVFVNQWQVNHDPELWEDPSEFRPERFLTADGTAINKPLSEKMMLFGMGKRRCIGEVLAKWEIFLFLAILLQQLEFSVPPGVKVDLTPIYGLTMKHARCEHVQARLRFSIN
# Summary of the method: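 Fluorescence-intensity enzyme activity read-out, taken 0.5 h post-dosing, using insect-cell-derived recombinant CYP1A2 and specific fluorescent substrate. Acetonitrile served as negative control/baseline. Single-concentration duplicate screen at 10 uM, then concentration-response follow-up.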
# [3] = target: Cytochrome P450 2C18 (Homo sapiens) (UniProt P33260); test: NVS_ADME_hCYP2C18: NovaScreen (NVS) CYP450-related Enzyme Activity (ADME) Assay for human CYP2C18 (AID 2283103; active means hit-call score of the fitted dose curve at least 0.9, where 1 is the maximum; inactive means score below 0.9)
# Chain of Cytochrome P450 2C18 (Homo sapiens) (P33260 whole entry, looked up): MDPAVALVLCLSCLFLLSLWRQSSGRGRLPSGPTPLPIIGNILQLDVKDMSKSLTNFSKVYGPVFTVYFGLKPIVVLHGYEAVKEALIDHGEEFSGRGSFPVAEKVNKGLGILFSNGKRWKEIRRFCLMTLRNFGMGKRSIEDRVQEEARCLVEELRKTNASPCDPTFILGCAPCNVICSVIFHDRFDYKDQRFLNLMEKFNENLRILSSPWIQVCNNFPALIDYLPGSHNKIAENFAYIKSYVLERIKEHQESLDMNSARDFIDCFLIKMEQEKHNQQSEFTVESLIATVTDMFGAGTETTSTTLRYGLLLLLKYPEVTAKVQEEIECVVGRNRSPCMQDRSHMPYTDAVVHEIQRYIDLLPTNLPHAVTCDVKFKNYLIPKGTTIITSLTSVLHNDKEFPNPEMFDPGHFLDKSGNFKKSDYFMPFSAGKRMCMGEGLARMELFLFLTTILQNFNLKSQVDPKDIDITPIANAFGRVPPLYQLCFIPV
# Summary of the method: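 Enzyme activity measured by fluorescence 0.5 h after compound addition, using recombinant CYP2C18 and a specific substrate. Actives from duplicate 10 uM screening were retested in concentration series (top 20 uM); acetonitrile served as negative baseline.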
# [4] = target: human CYP2C8, CYP2C8 (gene 1558) (UniProt P10632); test: NVS_ADME_hCYP2C8: NovaScreen (NVS) CYP450-related Enzyme Activity (ADME) Assay for human CYP2C8 (AID 2283104; active means hit-call score of the fitted dose curve at least 0.9, where 1 is the maximum; inactive means score below 0.9)
# Summary of the method: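 Fluorescence readout of substrate turnover by recombinant CYP2C8 after 0.5 h, baseline acetonitrile. Single-concentration duplicate screen at 10 uM preceded singleton concentration series (max 20 uM) for compounds passing the inhibition threshold.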
# [5] = target: human CYP2J2, CYP2J2 (gene 1573) (UniProt P51589); test: NVS_ADME_hCYP2J2: NovaScreen (NVS) CYP450-related Enzyme Activity (ADME) Assay for human CYP2J2 (AID 2283106)
# Chain of human CYP2J2, CYP2J2 (gene 1573) (P51589 whole entry, looked up): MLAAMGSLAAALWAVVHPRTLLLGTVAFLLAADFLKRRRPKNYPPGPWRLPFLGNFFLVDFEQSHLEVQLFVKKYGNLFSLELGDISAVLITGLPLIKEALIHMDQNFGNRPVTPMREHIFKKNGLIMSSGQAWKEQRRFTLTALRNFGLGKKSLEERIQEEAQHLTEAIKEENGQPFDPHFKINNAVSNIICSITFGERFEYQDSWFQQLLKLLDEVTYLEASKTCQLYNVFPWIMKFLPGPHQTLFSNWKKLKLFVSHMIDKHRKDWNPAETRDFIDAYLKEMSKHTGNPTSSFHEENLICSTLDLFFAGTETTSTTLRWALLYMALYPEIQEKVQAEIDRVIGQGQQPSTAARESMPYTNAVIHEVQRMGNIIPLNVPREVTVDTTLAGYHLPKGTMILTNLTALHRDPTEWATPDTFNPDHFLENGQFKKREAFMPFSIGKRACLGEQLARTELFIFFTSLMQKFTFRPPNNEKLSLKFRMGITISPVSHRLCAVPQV
# Summary of the method: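 Chemicals were first tested at 10 uM in duplicate, and hits meeting criteria such as 30% inhibition were run in singleton concentration series with a 20 uM top concentration. Enzyme activity of recombinant CYP2J2 was measured by fluorescence after 1 h, relative to acetonitrile.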
# [6] = target: human CYP2D6, CYP2D6 (gene 1565) (UniProt P10635); test: NVS_ADME_hCYP2D6: NovaScreen (NVS) CYP450-related Enzyme Activity (ADME) Assay for human CYP2D6 (AID 2283107)
# Summary of the method: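 Fluorescence intensity read 1 h post-dosing; insect-cell-expressed recombinant protein with fluorogenic substrate, no cells. Activity is scored as signal loss relative to acetonitrile baseline, first at a single 10 uM concentration in duplicate, then as concentration series for confirmed actives.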
# [7] = target: human CYP2C9, CYP2C9 (gene 1559) (UniProt P11712); test: NVS_ADME_hCYP2C9: NovaScreen (NVS) CYP450-related Enzyme Activity (ADME) Assay for human CYP2C9 (AID 2283108)
# Chain of human CYP2C9, CYP2C9 (gene 1559) (P11712 whole entry, looked up): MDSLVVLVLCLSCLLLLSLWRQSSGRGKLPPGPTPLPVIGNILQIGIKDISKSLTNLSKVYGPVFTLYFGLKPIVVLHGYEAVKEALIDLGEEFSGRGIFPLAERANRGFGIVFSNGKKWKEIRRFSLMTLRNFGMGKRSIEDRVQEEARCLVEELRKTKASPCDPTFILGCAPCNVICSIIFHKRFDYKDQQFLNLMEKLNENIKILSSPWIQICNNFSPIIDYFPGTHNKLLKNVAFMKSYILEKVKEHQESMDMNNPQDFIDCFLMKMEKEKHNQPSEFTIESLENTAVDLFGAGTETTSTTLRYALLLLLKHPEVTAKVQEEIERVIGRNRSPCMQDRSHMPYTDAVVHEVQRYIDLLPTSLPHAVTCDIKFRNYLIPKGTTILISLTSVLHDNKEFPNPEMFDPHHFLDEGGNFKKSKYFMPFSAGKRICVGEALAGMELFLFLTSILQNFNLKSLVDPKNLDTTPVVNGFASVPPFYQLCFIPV
# Summary of the method: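 Cell-free assay of recombinant human CYP2C9 produced in Sf9 cells, with enzyme activity read by fluorescence intensity 0.75 h after compound addition. Loss of signal versus an acetonitrile negative control indicates inhibition. Primary screen used 10 uM in duplicate; actives were retested in concentration series.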
# [8] = target: Cytochrome P450 3A4 (Homo sapiens) (UniProt P08684); test: NVS_ADME_hCYP3A4: NovaScreen (NVS) CYP450-related Enzyme Activity (ADME) Assay for human CYP3A4 (AID 2283110)
# Summary of the method: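 Activity is derived from decreased fluorescence intensity relative to acetonitrile, measured 0.33 hour after dosing insect-cell-expressed CYP3A4 in a cell-free format. Screening used 10 uM in duplicate before concentration-response follow-up.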
# [9] = target: Cytochrome P450 2C19 (Homo sapiens) (UniProt P33261); test: NVS_ADME_hCYP2C19: NovaScreen (NVS) CYP450-related Enzyme Activity (ADME) Assay for human CYP2C19 (AID 2283113);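 on AC50: potency for inhibition seen as loss of fluorescent signal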
# Summary of the method: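 Recombinant insect-cell-expressed enzyme, fluorescent substrate, 1 h after chemical addition, fluorescence intensity. Baseline = acetonitrile vehicle; activity scored as signal loss. Primary HTS single concentration 10 uM, duplicate; actives retested in concentration series.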
# [10] = target: rat CYP1A2, Cyp1a2 (gene 24297) (UniProt P04799); test: NVS_ADME_rCYP1A2: NovaScreen (NVS) CYP450-related Enzyme Activity (ADME) Assay for rat CYP1A2 (AID 2283115)
# Chain of rat CYP1A2, Cyp1a2 (gene 24297) (P04799 whole entry, looked up): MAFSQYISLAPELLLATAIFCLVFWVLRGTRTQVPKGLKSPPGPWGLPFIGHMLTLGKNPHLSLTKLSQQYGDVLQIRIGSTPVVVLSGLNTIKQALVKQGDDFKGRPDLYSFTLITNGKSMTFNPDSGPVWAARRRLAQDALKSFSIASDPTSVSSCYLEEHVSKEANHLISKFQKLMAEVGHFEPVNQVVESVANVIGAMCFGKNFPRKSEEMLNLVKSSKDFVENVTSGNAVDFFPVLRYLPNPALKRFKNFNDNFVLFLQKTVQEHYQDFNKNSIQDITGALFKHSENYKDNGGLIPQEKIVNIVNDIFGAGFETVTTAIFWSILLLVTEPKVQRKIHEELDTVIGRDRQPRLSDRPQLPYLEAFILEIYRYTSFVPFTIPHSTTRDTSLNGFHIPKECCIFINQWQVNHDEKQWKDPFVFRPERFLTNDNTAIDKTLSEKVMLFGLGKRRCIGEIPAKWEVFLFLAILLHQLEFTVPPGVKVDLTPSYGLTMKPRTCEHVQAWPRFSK
# Summary of the method: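 Primary testing ran in duplicate at 10 uM, with actives re-tested across concentration series. Fluorescence intensity from substrate turnover by recombinant protein, measured 1 hour post-dosing, with signal loss scored against acetonitrile vehicle.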
# [11] = target: rat CYP2C12, Cyp2c12 (gene 25011) (UniProt P11510); test: NVS_ADME_rCYP2C12: NovaScreen (NVS) CYP450-related Enzyme Activity (ADME) Assay for rat CYP2C12 (AID 2283119)
# Chain of rat CYP2C12, Cyp2c12 (gene 25011) (P11510 whole entry, looked up): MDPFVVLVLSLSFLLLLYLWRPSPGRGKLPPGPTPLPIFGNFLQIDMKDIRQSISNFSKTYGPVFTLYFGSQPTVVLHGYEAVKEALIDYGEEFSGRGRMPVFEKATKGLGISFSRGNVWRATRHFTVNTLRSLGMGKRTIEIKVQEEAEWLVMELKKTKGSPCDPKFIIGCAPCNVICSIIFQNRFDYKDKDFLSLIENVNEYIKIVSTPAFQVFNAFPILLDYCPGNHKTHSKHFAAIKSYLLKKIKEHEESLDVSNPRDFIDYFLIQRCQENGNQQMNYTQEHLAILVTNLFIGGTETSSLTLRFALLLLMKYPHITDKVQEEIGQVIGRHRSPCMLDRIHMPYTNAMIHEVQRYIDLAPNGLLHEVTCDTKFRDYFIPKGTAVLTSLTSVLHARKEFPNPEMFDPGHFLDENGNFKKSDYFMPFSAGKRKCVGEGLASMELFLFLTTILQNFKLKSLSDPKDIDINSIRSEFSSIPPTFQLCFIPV
# Summary of the method: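 Fluorescent-substrate turnover by recombinant rat CYP2C12, measured at 0.5 h, normalized to acetonitrile vehicle. Chemicals screened first at a single 10 uM concentration in duplicate, with concentration series for actives.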
# rat CYP2C6, gene 293989 = test: NVS_ADME_rCYP2C6: NovaScreen (NVS) CYP450-related Enzyme Activity (ADME) Assay for rat CYP2C6 (AID 2283120)
# Summary of the method: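 Compounds first tested in duplicate at 10 uM, hits (e.g. 30% inhibition) re-run in singleton dose series to a 20 uM top concentration. Enzyme activity of recombinant rat CYP2C6 measured via fluorescent substrate turnover after 1 h; acetonitrile baseline.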
# [12] = target: rat CYP2C13, Cyp2c13 (gene 171521) (UniProt P20814); test: NVS_ADME_rCYP2C13: NovaScreen (NVS) CYP450-related Enzyme Activity (ADME) Assay for rat CYP2C13 (AID 2283121)
# Chain of rat CYP2C13, Cyp2c13 (gene 171521) (P20814 whole entry, looked up): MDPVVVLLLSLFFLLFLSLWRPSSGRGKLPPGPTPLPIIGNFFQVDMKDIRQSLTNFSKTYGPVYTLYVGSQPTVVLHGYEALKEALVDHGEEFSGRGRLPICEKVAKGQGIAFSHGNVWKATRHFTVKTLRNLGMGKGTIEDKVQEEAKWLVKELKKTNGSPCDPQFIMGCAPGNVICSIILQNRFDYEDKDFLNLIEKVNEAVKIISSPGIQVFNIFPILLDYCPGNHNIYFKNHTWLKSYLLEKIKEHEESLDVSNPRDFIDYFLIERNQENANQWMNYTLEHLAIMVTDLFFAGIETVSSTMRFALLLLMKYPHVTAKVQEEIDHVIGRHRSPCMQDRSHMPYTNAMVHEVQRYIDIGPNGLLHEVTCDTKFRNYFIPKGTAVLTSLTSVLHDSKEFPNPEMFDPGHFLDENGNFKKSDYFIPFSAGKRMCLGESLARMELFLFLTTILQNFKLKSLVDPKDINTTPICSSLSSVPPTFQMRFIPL
# Summary of the method: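 Inhibition is read as decreased fluorescent product formation, referenced to acetonitrile vehicle. Cell-free recombinant rat Cyp2c13 reaction ran 0.75 hour; compounds first at 10 uM in duplicate, then concentration series for actives.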
# [13] = target: rat CYP2D1, Cyp2d1 (gene 266684) (UniProt P10633); test: NVS_ADME_rCYP2D1: NovaScreen (NVS) CYP450-related Enzyme Activity (ADME) Assay for rat CYP2D1 (AID 2283122)
# Summary of the method: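 Rat CYP2D1 enzyme activity measured by fluorescence intensity in a cell-free format, 0.75 h post-dosing, acetonitrile as negative control. Screening at 10 uM in duplicate, with actives followed in concentration series up to 20 uM.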
# rat CYP3A1, gene 25642 = test: NVS_ADME_rCYP3A1: NovaScreen (NVS) CYP450-related Enzyme Activity (ADME) Assay for rat CYP3A1 (AID 2283126)
# Summary of the method: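 Compounds went first at 10 uM duplicate, then to series with 20 uM maximum. Fluorescence from substrate turnover by the recombinant enzyme was measured 0.5 h post-dosing, inhibition scored against acetonitrile vehicle.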
# [14] = target: rat CYP3A2, Cyp3a2 (gene 266682) (UniProt P05183); test: NVS_ADME_rCYP3A2: NovaScreen (NVS) CYP450-related Enzyme Activity (ADME) Assay for rat CYP3A2 (AID 2283128)
# Chain of rat CYP3A2, Cyp3a2 (gene 266682) (P05183 whole entry, looked up): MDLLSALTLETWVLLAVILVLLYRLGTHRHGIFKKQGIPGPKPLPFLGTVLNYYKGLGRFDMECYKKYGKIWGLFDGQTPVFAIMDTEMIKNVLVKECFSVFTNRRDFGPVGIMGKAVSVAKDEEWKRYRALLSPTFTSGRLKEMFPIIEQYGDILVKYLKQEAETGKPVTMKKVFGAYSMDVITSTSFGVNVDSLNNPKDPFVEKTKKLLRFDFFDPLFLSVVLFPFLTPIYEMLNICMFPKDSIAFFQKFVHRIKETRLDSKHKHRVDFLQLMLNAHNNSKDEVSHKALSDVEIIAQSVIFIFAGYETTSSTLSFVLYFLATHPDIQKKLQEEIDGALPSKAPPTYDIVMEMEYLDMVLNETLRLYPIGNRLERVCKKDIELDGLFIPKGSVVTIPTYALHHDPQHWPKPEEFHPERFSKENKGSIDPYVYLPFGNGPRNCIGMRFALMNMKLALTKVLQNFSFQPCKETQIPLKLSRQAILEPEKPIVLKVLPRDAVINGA
# Summary of the method: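 Fluorescence readout of extracted rat CYP3A2 activity 0.5 h post-dose, acetonitrile as negative control. Single-point testing in duplicate at 10 uM, followed by concentration series to a 20 uM maximum for actives.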
# Caspase-1 (Homo sapiens) = Caspase-1 (Homo sapiens) (UniProt P29466); test: NVS_ENZ_hCASP1: NovaScreen (NVS) Enzymatic Assay for human Caspase 1 (CASP1) (AID 2283132)
# Chain of Caspase-1 (Homo sapiens) (P29466 whole entry, looked up): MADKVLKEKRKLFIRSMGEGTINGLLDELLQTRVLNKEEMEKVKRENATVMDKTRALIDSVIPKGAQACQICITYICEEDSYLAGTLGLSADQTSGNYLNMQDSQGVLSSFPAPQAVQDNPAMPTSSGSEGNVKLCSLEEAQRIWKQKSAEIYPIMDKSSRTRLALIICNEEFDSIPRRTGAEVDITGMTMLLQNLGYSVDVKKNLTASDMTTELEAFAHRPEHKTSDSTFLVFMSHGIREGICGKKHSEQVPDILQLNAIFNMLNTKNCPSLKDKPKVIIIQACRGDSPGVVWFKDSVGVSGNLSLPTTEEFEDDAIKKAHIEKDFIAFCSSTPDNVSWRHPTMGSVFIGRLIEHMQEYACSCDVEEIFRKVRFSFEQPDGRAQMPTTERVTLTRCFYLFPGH
# Summary of the method: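 Compounds were first tested in duplicate at 25 uM, with follow-up concentration series up to 50 uM. The bacterially expressed enzyme was read by fluorescence at 1 h post-dosing. Signal loss versus DMSO baseline indicates reduced enzyme activity.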
# [15] = target: human Acetylcholinesterase (AChE), ACHE (gene 43) (UniProt P22303); test: NVS_ENZ_hAChE: NovaScreen (NVS) Enzymatic Assay for human Acetylcholinesterase (AChE) (AID 2283129)
# Summary of the method: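 Actives from a duplicate single-point screen (25 uM) were followed up in concentration series. Enzyme activity read by absorbance (colorimetric) 0.33 hour after dosing, cell-free, normalized to DMSO, with loss of signal scored.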
# [16] = target: human AMP-activated Protein Kinase, alpha 1 (AMPKa1), PRKAA1 (gene 5562) (UniProt Q13131); test: NVS_ENZ_hAMPKa1: NovaScreen (NVS) Enzymatic Assay for human AMP-activated Protein Kinase, alpha 1 (AMPKa1) (AID 2283130)
# Summary of the method: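 Compounds were screened in duplicate at 25 uM, and those reaching ~30% inhibition were titrated up to 50 uM. The enzyme was recombinant human AMPKα1, and kinase turnover was read by fluorescence/mobility shift 1 h post-dosing as loss of signal versus DMSO.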
compound,measurement,setting,value
CCCOCC(=Nc1ccc(Cl)cc1C(F)(F)F)n1ccnc1,AC50,[1],1.58 µM (active)
same,AC50,[2],7.01 µM (active)
same,AC50,[3],4.78 µM (active)
same,AC50,[4],3.77 µM (active)
same,AC50,[5],0.101 µM (active)
same,AC50,[6],6.7 µM (active)
same,AC50,[7],4.36 µM (active)
same,AC50,[8],0.522 µM (active)
same,AC50,[9],0.16 µM (active)
same,outcome,[10],inactive
same,AC50,[11],2.46 µM (active)
same,AC50,"rat CYP2C6, gene 293989",0.976 µM (active)
same,AC50,[12],0.966 µM (active)
same,AC50,[13],6.88 µM (active)
same,AC50,"rat CYP3A1, gene 25642",2.8 µM (active)
same,AC50,[14],1.7 µM (active)
CSc1nc(NC(C)C)nc(NC(C)C)n1,AC50,[2],5.92 µM (active)
same,outcome,[5],inactive
same,AC50,[9],13.4 µM (active)
same,AC50,[12],7.91 µM (active)
same,AC50,"rat CYP3A1, gene 25642",5.92 µM (active)
same,outcome,Caspase-1 (Homo sapiens),inactive
CCC(CC)Nc1c([N+](=O)[O-])cc(C)c(C)c1[N+](=O)[O-],outcome,[2],inactive
same,AC50,[9],10 µM (active)
C#CC(C)(C)NC(=O)c1cc(Cl)cc(Cl)c1,AC50,[2],10 µM (active)
same,AC50,[3],2.67 µM (active)
same,AC50,[5],1.34 µM (active)
same,outcome,Caspase-1 (Homo sapiens),inactive
FC(F)C(F)(F)OCC(Cn1cncn1)c1ccc(Cl)cc1Cl (centres undefined),AC50,[1],3.74 µM (active)
same,AC50,[2],4.85 µM (active)
same,AC50,[3],0.915 µM (active)
same,AC50,[7],2.91 µM (active)
same,AC50,[8],6.4 µM (active)
same,AC50,[9],0.00646 µM (active)
same,AC50,[11],3.95 µM (active)
same,AC50,"rat CYP2C6, gene 293989",1.68 µM (active)
same,AC50,[12],0.257 µM (active)
same,AC50,[13],7.86 µM (active)
same,AC50,"rat CYP3A1, gene 25642",3.65 µM (active)
same,AC50,[14],5.51 µM (active)
CCCCOC(=O)c1ccccc1C(=O)O,outcome,[2],inactive
same,outcome,[4],inactive
same,outcome,[9],inactive
COP(=O)(OC)SCn1c(=O)oc2cc(Cl)cnc21,AC50,[1],9 µM (active)
same,AC50,[9],4.57 µM (active)
same,AC50,"rat CYP3A1, gene 25642",9.11 µM (active)
same,AC50,[14],6.18 µM (active)
same,AC50,[15],6.65 µM (active)
Cc1cc(C2CC2)nc(Nc2ccccc2)n1,AC50,[2],2.87 µM (active)
same,AC50,[7],7 µM (active)
same,outcome,[9],inactive
same,outcome,[10],inactive
same,AC50,[13],6.96 µM (active)
same,AC50,"rat CYP3A1, gene 25642",10.7 µM (active)
same,outcome,[16],inactive
same,outcome,Caspase-1 (Homo sapiens),inactive
CCOP(=O)(NC(C)C)Oc1ccc(SC)c(C)c1 (centres undefined),AC50,[2],4.84 µM (active)
same,AC50,[9],5.92 µM (active)
same,outcome,[10],inactive
same,AC50,"rat CYP3A1, gene 25642",7.98 µM (active)
O=[N+]([O-])c1cc(C(F)(F)F)c(Cl)c([N+](=O)[O-])c1Nc1ncc(C(F)(F)F)cc1Cl,outcome,[2],inactive
same,AC50,[7],1.84 µM (active)
same,AC50,[9],1.39 µM (active)
same,outcome,[11],inactive
